For eight molecules, growth results are on record in PubChem BioAssay (NCI).

What all share (test): NCI-60 one-dose screen, 48 h (100 = growth as untreated, 0 = no growth, -100 = all killed)
Settings in all cases: 10 µM unless noted

The subject of assay [1] is DU-145 prostate.
Assay [2] concerns K-562 leukemia.
For assay [3], the system named is MALME-3M melanoma.
In assay [4] the test system is MDA-MB-231 breast.
Assay [5] concerns RXF 393 renal.
Assay [6] concerns SF-268 CNS.
The test system of assay [7] is SF-295 CNS.
Assay [8] has as its system SF-539 CNS.
Assay [9] concerns UACC-257 melanoma.
In assay [10] the test system is M14 melanoma.
The test system of assay [11] is HCT-15 colon.
Assay [12] deals with HT29 colon.
Assay [13] deals with SNB-75 CNS.
Assay [14] deals with SNB-19 CNS.
For assay [15], the system named is U251 CNS.
The test system of assay [16] is PC-3 prostate.
In assay [17] the test system is SK-MEL-5 melanoma.
The subject of assay [18] is UACC-62 melanoma.
Assay [19] has as its system LOX IMVI melanoma.
The test system of assay [20] is SK-MEL-28 melanoma.

The panel holds about 83,000 compounds, 20% with a hit somewhere; the sample as a whole holds those more often.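 Note: values are percent growth. 100 is the growth of untreated cells, values between 100 and 0 indicate rising inhibition; between -100 and 0 indicates cell death.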 A number with no mark means an inactive call. Activity calls are given as the source filed them. The calls were made as follows: active = growth percent below 10; inactive = the rest.

`O=c1onc(-c2ccccc2)c2ccccc12`: the growth in assay [1] is 113%; in [2] it was 105%; in [3] it was 121%; in assay [4], 97%; in assay [5], 90.5%; in [6], 113%. Also, the growth in assay [7] is 101%; in [8] it was 122%; in assay [9] it was 120%; in assay [10], 118%; in assay [11], 115%; in [12], 109%. In addition, the growth was 109% in [13]; 104% in [14]; 98.7% in assay [15]; 102% in [16]; 103% in assay [17]; 103% in [18]. Moreover, the growth in assay [19] is 97.5%; in [20] it was 103%.

As for `O=C(C[Si](CC(=O)c1cccc(C(F)(F)F)c1)CC(=O)c1cccc(C(F)(F)F)c1)c1cccc(C(F)(F)F)c1`, the growth is 33.2% in [1]; 4.55% (active) in assay [2]; 77.2% in assay [3]; 86.3% in assay [4]; 102% in assay [5]; 40% in [6]. The growth in assay [7] is 2.69% (active); in assay [8] it was 107%; in assay [9], 81.8%; in [10] it was 89.4%; in assay [11], 99.1%; in assay [12] it was 62.8%. Moreover, the growth in assay [13] was 90.8%; in [14], 101%; in assay [15], 51.6%; in assay [16] it was -14.7% (active); in [17] it was 99.8%; in assay [18], 66.7%. The growth in [19] is 73.2%; in assay [20] it was 98.6%.

For the molecule `COc1ccc(-c2cc(=O)oc3c4c(ccc23)OCN(Cc2ccc(F)cc2)C4)cc1`, the growth in assay [1] was 73.4%; in assay [2] it was 24.3%; in assay [3], 77.1%; in assay [4], 58.9%; in assay [5] it was 57%; in assay [6], 82%. Moreover, the growth in assay [7] is 27.3%; in assay [8], 74.7%; in assay [9], 39.6%; in assay [10], 54.6%; in assay [11], 64.3%; in [12] it was 42.4%. In addition, the growth in [13] was 69.7%; in assay [14] it was 72.2%; in assay [15], 59%; in [16], 54.9%; in [17], 3.99% (active); in [18], 61.6%. Moreover, the growth is 73% in [19] and 83.4% in [20].

Consider `Cc1cc(=O)oc2c1ccc1oc(C(=O)c3ccccc3)c(C)c12`, for which the growth is 98.5% in assay [1]; 49.2% in [2]; 113% in assay [3]; 76.3% in assay [4]; 99.8% in [5]; 122% in assay [6]. Further, the growth in assay [7] was 55.8%; in [8], 92.5%; in assay [9] it was 100%; in assay [10], 77.2%; in assay [11], 64%; in assay [12] it was 51.8%. The growth in assay [13] was 103%; in [14], 103%; in [15] it was 83.9%; in assay [16], 86.4%; in assay [17], 84.3%; in [18] it was 80.8%. The results for the growth in [19] and in [20] were 80.5% and 105%, respectively.

As for `O=c1ccc2ccccc2o1`, the growth in [1] was 112%; in [2], 112%; in assay [3], 110%; in [4], 100%; in assay [5], 116%; in [6], 102%. Also, the growth in assay [7] was 97.7%; in assay [8] it was 102%; in assay [9], 101%; in assay [10], 104%; in assay [11], 98%; in assay [12], 102%. Also, the growth in assay [13] was 89.4%; in assay [14], 112%; in assay [15], 104%; in assay [16] it was 82.2%; in assay [17], 107%; in assay [18], 98.4%. Besides, the figures for the growth in assay [19] and in [20] were 109% and 108%, respectively.

`CC1SC(c2cccc(Oc3ccccc3)c2)N(CCc2cccs2)C1=O` (stereo not given): the growth is -6.09% (active) in assay [1]; 9.44% (active) in [2]; -72.7% (active) in assay [3]; -47.5% (active) in [4]; -90.6% (active) in assay [5]; -5.54% (active) in [6]. Further, the growth in [7] is -35.6% (active); in assay [8], -82.3% (active); in assay [9], -45.1% (active); in [10], -74% (active); in assay [11], -16.3% (active); in [12] it was -24.7% (active). Besides, the growth in [13] is -11.7% (active); in assay [14], 11.9%; in assay [15], -25.7% (active); in [16] it was 2.18% (active); in assay [17], -100% (active); in assay [18], -71.1% (active). In addition, the growth in [19] was -100% (active); in assay [20], -57% (active).

For the molecule `COc1ccc(Cn2c(Br)c3c(c2-c2cc(OC)c(OC)c(OC)c2)CCc2sc(N)nc2-3)cc1`, the growth in assay [1] was 12.4%; in assay [2], 4.43% (active); in assay [3] it was 47.7%; in [4], 12.6%; in assay [5], -0.407% (active); in assay [6], 44.3%. Also, the growth in [7] was 43.7%; in assay [8] it was -13.5% (active); in [9] it was 57.5%; in [10], 12%; in assay [11] it was 18.8%; in assay [12] it was -12.4% (active). The growth in assay [13] is -0.745% (active); in [14], 55.4%; in assay [15], 21.8%; in assay [16], 28.8%; in assay [17] it was 10.1%; in [18] it was 25.5%. The growth was 33.5% in [19] and 33.9% in [20].

On to `Clc1ccc(C2=NN(c3ccccc3)[C@H](c3cn(-c4ccccc4)nc3-c3ccccc3)C2)cc1`, for which the growth in assay [1] is 119%; in [2] it was 111%; in assay [3] it was 103%; in [4], 96.6%; in assay [5] it was 106%; in assay [6], 109%. Further, the growth in assay [7] was 108%; in assay [8] it was 107%; in [9] it was 92.2%; in assay [10] it was 109%; in assay [11] it was 103%; in assay [12], 94.6%. Moreover, the growth in assay [13] was 97%; in assay [14], 103%; in assay [15], 93.1%; in assay [16], 93.9%; in assay [17], 114%; in [18] it was 107%. The growth in [19] was 96.4%; in assay [20] it was 110%.
